According to PubChem BioAssay (NCATS):
Results filed as inconclusive are left out. Unmarked numbers belong to inactive results. Calls come from the whole dose curve; as a rule, active = well fitted inhibition curve with a large enough effect; inconclusive = small, poorly fitted or top-dose-only effect; inactive = no such curve, though single readings can be large or run the other way.

These molecules were tested against Retinaldehyde dehydrogenase 3 (Homo sapiens) (UniProt P47895) (assay: qHTS for Inhibitors of the Aldehyde Dehydrogenase Family (ALDH1A3) Primary screen (AID 2061315;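 note: plate controls were DMSO vehicle for no effect and reference inhibitor for full effect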)). Conditions: ALDH inhibition qHTS; series mostly up to 56 µM; activity change, negative = inhibition: at the top concentration.

| SMILES | activity change, negative = inhibition |
| --- | --- |
| O=C(NC1(c2ccccc2)CC1)c1c(CN2CCC(N3CCCCC3)CC2)c(-c2cccc(C(F)(F)F)c2)nc2cc(Br)ccc12 | -1.39% |
| CCC(C)CNCC(=O)N1CCc2sccc2C1COc1cccc(C)c1 (stereo unspecified) | 5.45% |
| C=CC(=O)Nc1cccc(CN2C(=O)N(c3c(Cl)c(OC)cc(OC)c3Cl)Cc3cnc(NCCCCN(CC)CC)nc32)c1 | 4.54% |
| C[C@@H](O[C@H]1OCCN(Cc2n[nH]nc2CN(C)C)[C@H]1c1ccc(F)cc1)c1cc(C(F)(F)F)cc(C(F)(F)F)c1 | 19.8% |
| Cc1ccccc1-c1cc(N2CCN(C)CC2)ncc1N(C)C(=O)C(C)(C)c1cc(C(F)(F)F)cc(C(F)(F)F)c1 | -13.2% |
| CC(C)(C)c1ccc(CN2CCN(C(c3ccccc3)c3ccc(Cl)cc3)CC2)cc1 (stereo unspecified) | -18.3% |
